Bioassay records from PubChem.
KCNH2 WT inh: KCNH2 (human, wildtype) channel inhibition | Q12809 | U2OS, BacMam KCNH2, thallium flux FluxOr; active compounds read low | activity change, % at 1.84 µM | hit rate 0.37% among 340,000 | AID 720551;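 active = maximum activity change below -70%; inconclusive = maximum activity change between -70% and -50%; inactive = maximum activity change above -50%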
Target sequence (Q12809 whole entry, looked up): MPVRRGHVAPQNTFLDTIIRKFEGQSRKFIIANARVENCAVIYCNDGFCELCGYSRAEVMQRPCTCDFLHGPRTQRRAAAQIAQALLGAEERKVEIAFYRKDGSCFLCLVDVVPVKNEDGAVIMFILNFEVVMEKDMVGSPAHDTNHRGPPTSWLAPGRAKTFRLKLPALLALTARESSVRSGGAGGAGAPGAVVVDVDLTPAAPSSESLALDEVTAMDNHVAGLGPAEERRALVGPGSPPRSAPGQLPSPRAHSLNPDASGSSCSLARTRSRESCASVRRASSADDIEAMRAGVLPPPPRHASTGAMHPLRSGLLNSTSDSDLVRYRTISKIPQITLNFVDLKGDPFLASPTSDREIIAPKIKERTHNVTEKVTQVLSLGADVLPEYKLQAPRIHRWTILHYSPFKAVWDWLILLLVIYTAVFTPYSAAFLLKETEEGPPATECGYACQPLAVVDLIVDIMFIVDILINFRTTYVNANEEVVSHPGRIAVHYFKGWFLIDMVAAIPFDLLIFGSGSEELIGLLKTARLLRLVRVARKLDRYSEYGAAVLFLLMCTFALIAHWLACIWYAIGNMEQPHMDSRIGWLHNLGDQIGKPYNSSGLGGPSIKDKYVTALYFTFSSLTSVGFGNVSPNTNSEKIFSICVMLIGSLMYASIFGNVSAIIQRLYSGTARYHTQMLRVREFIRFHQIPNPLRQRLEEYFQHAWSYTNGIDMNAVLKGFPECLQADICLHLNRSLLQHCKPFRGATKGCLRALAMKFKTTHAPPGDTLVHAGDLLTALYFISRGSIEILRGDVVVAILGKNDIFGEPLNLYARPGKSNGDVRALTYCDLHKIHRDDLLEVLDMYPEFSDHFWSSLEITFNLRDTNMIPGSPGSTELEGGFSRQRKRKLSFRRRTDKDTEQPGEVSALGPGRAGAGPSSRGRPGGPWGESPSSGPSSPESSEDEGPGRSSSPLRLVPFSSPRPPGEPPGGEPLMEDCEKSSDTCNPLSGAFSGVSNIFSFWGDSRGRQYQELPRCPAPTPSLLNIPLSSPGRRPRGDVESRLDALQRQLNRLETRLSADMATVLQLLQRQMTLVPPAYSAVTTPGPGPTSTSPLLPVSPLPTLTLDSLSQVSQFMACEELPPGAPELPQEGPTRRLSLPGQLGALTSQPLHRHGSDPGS
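U2OS cells transduced with wild-type KCNH2 virus are loaded with FluxOr dye for 45 min, and thallium flux is measured in kinetic reads before and after stimulation buffer. Rate constants are normalized to DMSO controls.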
USP1-UAF1 inh: blocks the human USP1/UAF1 deubiquitinase complex. O94782. recombinant USP1/UAF1, Ub-Rhodamine cleavage fluorescence. Potency, µM (highest dose often 57.1 µM), inactives show at the highest dose activity change, negative = inhibition, most hits filed as inhibitors. hit rate 0.23% among 390,000; active = well fitted inhibition curve with a large enough effect; inconclusive = small, poorly fitted or top-dose-only effect; inactive = no such curve, though single readings can be large or run the other way; also: potency is read from the fitted curve at half-maximal effect; nearly all actives have a fitted effect of over 60% in size
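High-throughput fluorogenic screen: 1nM USP1/UAF1 complex, Ub-Rho substrate 150nM final, 50mM HEPES pH 7.8 with 0.5mM EDTA, 0.1 mg/ml BSA, 1mM TCEP and 0.01% Tween-20.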
KCNH2 3.1 inh: blocks the human KCNH2 3.1 channel isoform | U2OS KCNH2 3.1, thallium flux FluxOr; active compounds read low | activity change, % (tested at about 1.8 µM) | hit rate 0.95% among 340,000 | AID 720553;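 active = maximum activity change below -70%; inconclusive = maximum activity change from -70% to -50%; inactive = maximum activity change above -50%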;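 also: thallium influx rate constant from kinetic fluorescence after stimulation buffer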
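We transduce U2OS cells with the mutant 3.1 virus, culture them overnight, load FluxOr with Red40 quencher for 45 min, then add stimulation buffer and read kinetically for 2 min to derive a normalized rate constant.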
Giardia killer: kills Giardia lamblia. Giardia lamblia trophozoite viability. activity change, % at 7.66 µM, hits read low. hit rate 0.15% among 340,000. AID 540267; in the data active = activity change below about -80%; inconclusive = between about -30% and that limit;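 also: parasites exposed to compound for two days anaerobically before the ATP read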
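Giardia lamblia trophozoites (100 cells/well) were incubated with compounds for 48 h at 37 deg C under anaerobic conditions. Viability was read as ATP content by one-step luminescence after 15-30 min at room temperature.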
Coupling enz: coupling enzyme interference in Giardia aldolase counter-screen; coupling enzyme system counterscreen, AmpLite Red fluorescence; activity change, negative = inhibition, % at 58.2 µM, hits read low; hit rate 0.67% among 290,000; AID 2472; in the data active = activity change below about -30%
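Counterscreen lacking aldolase: glyceraldehyde-3-phosphate coupling-enzyme reagent preincubated 10 min at RT with compound (at 57.5 uM final), then substrate/coupling system with AmpLite Red added; fluorescence read at 525/598 nm after 20 min RT.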
Starred values were filed as active, the others as inactive; ! = not active in a repeat. Hits are enriched below; roughly 1.7% of the tested compounds scored in any of these assays. % is scaled to controls: 0 for no effect and ±100 for the full control effect.

How did CCn1c(O)c(N=NC(=O)CNC(=O)c2cccnc2)c2ccccc21 do in these assays?
KCNH2 WT inh: 8.9; USP1-UAF1 inh: -21.3%; KCNH2 3.1 inh: -1.2

What do the screens show for `Cc1ccc(NC(=O)C2CCN(C(=O)c3cnn(-c4ccccc4)c3-n3cccc3)CC2)cc1`?
USP1-UAF1 inh: -21.4%

Results for COc1cccc(Cn2c(=O)n(CC3CCC(C(=O)N4CCCCC4)CC3)c(=O)c3sccc32)c1 (configuration not stated) ?
USP1-UAF1 inh: -11.5%

How did O=C(CN1CCN(C(=O)N2CCOCC2)CC1)Nc1ccc(Br)cc1 do in these assays?
KCNH2 WT inh: -118.2*; USP1-UAF1 inh: -10.7%; KCNH2 3.1 inh: -70.5*; Giardia killer: 14.8; Coupling enz: 4.0

What do the screens show for `Cc1ccc(-n2c(=O)c3ccc(C(=O)NCc4ccco4)cc3n(CC(=O)Nc3ccccc3C(F)(F)F)c2=O)cc1`?
USP1-UAF1 inh: -2.1%

How did Cc1[nH][nH]c(=O)c1C(c1ccc(Br)cc1)c1c(C)[nH][nH]c1=O do in these assays?
KCNH2 WT inh: 3.5; USP1-UAF1 inh: -4.8%; KCNH2 3.1 inh: -22.9; Giardia killer: -7.9; Coupling enz: -3.2

Results for CC(=O)OCCBr ?
Coupling enz: -1.7

What do the screens show for `CN1CCN(c2ccc(NC(=O)c3ccc([N+](=O)[O-])o3)cc2Cl)CC1`?
KCNH2 WT inh: -17.4; USP1-UAF1 inh: -20.1%; KCNH2 3.1 inh: -14.3; Giardia killer: inconclusive; Coupling enz: -2.1

How did O=C(Nc1ccc(C(=O)O)cc1)/C(=C\C=C\c1ccccc1)NC(=O)c1ccc(Br)cc1 do in these assays?
KCNH2 WT inh: inactive; USP1-UAF1 inh: active; KCNH2 3.1 inh: -3.9; Giardia killer: -21.5; Coupling enz: 4.3

Results for COc1ccc2c(c1)C(=O)N(c1ccc(C)cc1C)C(=O)C2 ?
KCNH2 WT inh: inactive; USP1-UAF1 inh: inconclusive; KCNH2 3.1 inh: -0.1; Giardia killer: 2.4; Coupling enz: -0.2

How did CN1CCC(=O)N([C@H](CSc2ccccc2)c2ccccc2)CC1 do in these assays?
KCNH2 WT inh: 13.1; USP1-UAF1 inh: inconclusive; KCNH2 3.1 inh: -124.1*; Giardia killer: -24.1; Coupling enz: 3.2

What do the screens show for `COc1ccccc1CNC(=O)CN(C)S(=O)(=O)c1cccc2cccnc12`?
KCNH2 WT inh: -1.2; USP1-UAF1 inh: -4.4%; KCNH2 3.1 inh: -124.6*; Giardia killer: -16.9; Coupling enz: 1.5

How did Cc1ccc(/C=C2/C(=O)c3ccc(C(=O)O)cc3C2=O)o1 do in these assays?
KCNH2 WT inh: -12.4; USP1-UAF1 inh: inconclusive; KCNH2 3.1 inh: 2.7; Giardia killer: -5.2; Coupling enz: -10.1

What do the screens show for `CC(CCc1ccc(O)cc1)NCc1ccc(Br)cc1` (configuration not stated)?
KCNH2 WT inh: 4.0; USP1-UAF1 inh: -22.1%; KCNH2 3.1 inh: -88.0*; Giardia killer: -16.2; Coupling enz: -1.0

How did O=C1NC[C@H](Cc2ccccc2)N(CC2CCN(CCc3ccccc3)CC2)C1=O do in these assays?
KCNH2 WT inh: 7.5; USP1-UAF1 inh: -6.4%; KCNH2 3.1 inh: -7.7; Giardia killer: 24.0

Results for CN(C)CCCNC(=O)/C=C/c1ccc2c(c1)OCO2 ?
KCNH2 WT inh: -73.8*; USP1-UAF1 inh: -18.9%; KCNH2 3.1 inh: 14.3; Giardia killer: 22.3; Coupling enz: -0.2

How did OCC[n+]1ccc(/C=C/c2c[nH]c3ccccc23)cc1 do in these assays?
KCNH2 WT inh: 6.6; USP1-UAF1 inh: 28.2µM*; Giardia killer: -8.0; Coupling enz: -48.1*

Results for Cc1cc2nc(-c3ccc(Cl)cc3)cc(C(F)(F)F)n2n1 ?
USP1-UAF1 inh: -12.9%

What do the screens show for `CC(/C=C\c1cccnc1)=C/C(=O)O`?
KCNH2 WT inh: -0.6; USP1-UAF1 inh: -3.9%; KCNH2 3.1 inh: -77.1*!; Giardia killer: -0.6; Coupling enz: -0.4

What do the screens show for `Nc1nc(CN2CCC(Cc3ccccc3)CC2)nc(Nc2ccccc2)n1`?
KCNH2 WT inh: -90.4*; USP1-UAF1 inh: -14.7%; KCNH2 3.1 inh: -87.5*; Giardia killer: -8.3; Coupling enz: -0.1

What do the screens show for `C=CCn1c(SCC(=O)Nc2ccc(S(N)(=O)=O)cc2)nnc1-c1cnccn1`?
KCNH2 WT inh: -143.3*; USP1-UAF1 inh: -21.4%; KCNH2 3.1 inh: -12.4; Giardia killer: 5.2

Results for COc1ccc(C(CNC(=O)c2cccc(NS(=O)(=O)c3ccccc3)c2)N2CCCC2)cc1 (configuration not stated) ?
KCNH2 WT inh: -0.6; USP1-UAF1 inh: -18.0%; KCNH2 3.1 inh: 9.6; Giardia killer: 8.0

How did Cc1cc(C)c(S(=O)(=O)/N=C2/C=C(SCC(=O)O)C(=O)c3ccccc32)cc1C do in these assays?
KCNH2 WT inh: 4.6; USP1-UAF1 inh: 25.1µM*; KCNH2 3.1 inh: -117.2*; Giardia killer: -10.5; Coupling enz: -45.7*

How did O=C(NCc1ccc(Cl)cc1)C1CCN(S(=O)(=O)Cc2ccccc2)CC1 do in these assays?
USP1-UAF1 inh: -20.4%

How did C=C(C)CN(CC)c1nc(N)c(C#N)c(CC#N)c1C#N do in these assays?
KCNH2 WT inh: -3.0; USP1-UAF1 inh: -17.6%; KCNH2 3.1 inh: 22.0; Giardia killer: -5.5; Coupling enz: -19.4

What do the screens show for `O=C(CNC(=O)/C(=C\c1ccc(Br)cc1)NC(=O)c1ccccc1)OCc1ccccc1`?
KCNH2 WT inh: -10.7; USP1-UAF1 inh: -5.8%; KCNH2 3.1 inh: -42.8; Giardia killer: -1.8; Coupling enz: 3.8

What do the screens show for `CCCCCOC(=O)c1[nH]c2c(c1C)C(=O)C(C(=O)OC)C(C)C2` (configuration not stated)?
KCNH2 WT inh: -5.8; USP1-UAF1 inh: -10.2%; KCNH2 3.1 inh: -3.5; Giardia killer: 9.6; Coupling enz: 0.8

Results for Cc1c(Br)c([N+](=O)[O-])nn1CC(=O)N1CCc2ccccc21 ?
KCNH2 WT inh: -3.5; USP1-UAF1 inh: -16.9%; KCNH2 3.1 inh: 19.2; Giardia killer: -12.1; Coupling enz: 1.3

How did C[n+]1cccc2cccc([O-])c21 do in these assays?
KCNH2 WT inh: 0.6; USP1-UAF1 inh: 6.31µM*; KCNH2 3.1 inh: 28.0; Giardia killer: 17.0; Coupling enz: -45.1*

How did CCCN(CCC(=O)Nc1cc(OC)cc(OC)c1)CC1CC1 do in these assays?
KCNH2 WT inh: 1.1; USP1-UAF1 inh: -12.2%; KCNH2 3.1 inh: 14.8; Giardia killer: -7.3; Coupling enz: -35.6*

Results for O=C(CN1CCCC1)Nc1ccc(F)cc1 ?
KCNH2 WT inh: -3.0; USP1-UAF1 inh: 3.6%; KCNH2 3.1 inh: 3.8; Giardia killer: 3.8; Coupling enz: -5.7

How did Cc1ccc(NCC(=O)N/N=C\c2ccc([N+](=O)[O-])o2)cc1 do in these assays?
KCNH2 WT inh: -1.9; USP1-UAF1 inh: -16.6%; KCNH2 3.1 inh: -37.5; Giardia killer: -106.1*; Coupling enz: 0.1

What do the screens show for `Cc1ccc2c(c1)C(=C(C#N)C#N)C(=O)N2CCN1CCOCC1`?
KCNH2 WT inh: -1.9; USP1-UAF1 inh: -25.2%; KCNH2 3.1 inh: -7.7; Giardia killer: 27.5; Coupling enz: -36.4*

What do the screens show for `O=[N+]([O-])c1ccc(CN2CCN(c3ccc([N+](=O)[O-])cc3)CC2)cc1`?
KCNH2 WT inh: -73.3*; USP1-UAF1 inh: -3.8%; KCNH2 3.1 inh: -4.5; Giardia killer: 2.2; Coupling enz: -0.9
